Bioassay records deposited in PubChem BioAssay by National Center for Advancing Translational Sciences (NCATS).
The list is not random: actives were taken first. Their share in the collection is about 1.2%.
EPAC2 agonist: qHTS for Agonist of cAMP-regulated guanine nucleotide exchange factor 4 (EPAC2): primary screen; AID 720711, 2013; EPAC2 activation, biochemical qHTS; response scale: 100% = 6.5 mM cAMP response; Potency, µM (top dose mostly 154 µM), for inactives: at the top dose activation, most hits filed as activators; 360,000 compounds, 0.079% hits; Rap guanine nucleotide exchange factor 4 (Homo sapiens), Q8WZA2; note: nearly all actives have a fitted effect of over 50% in size
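Guanine nucleotide exchange by EPAC2 is measured as reduced fluorescence of BODIPY-GDP once it is released from 250 nM Rap1B. Plates are read kinetically for 30 min at room temperature; results are scaled to 6.5 mM cAMP.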
VDR inh: Inhibitors of the vitamin D receptor (VDR): qHTS | VDR-SRC2-3 peptide fluorescence polarization, 2 h | Potency, µM, without a hit: max response, negative = inhibition, most hits filed as inhibitors | 400,000 compounds, 0.93% hits; note: % is set by controls: 0 for no effect and ±100 for the full control effect
Target sequence (P11473 whole entry, looked up): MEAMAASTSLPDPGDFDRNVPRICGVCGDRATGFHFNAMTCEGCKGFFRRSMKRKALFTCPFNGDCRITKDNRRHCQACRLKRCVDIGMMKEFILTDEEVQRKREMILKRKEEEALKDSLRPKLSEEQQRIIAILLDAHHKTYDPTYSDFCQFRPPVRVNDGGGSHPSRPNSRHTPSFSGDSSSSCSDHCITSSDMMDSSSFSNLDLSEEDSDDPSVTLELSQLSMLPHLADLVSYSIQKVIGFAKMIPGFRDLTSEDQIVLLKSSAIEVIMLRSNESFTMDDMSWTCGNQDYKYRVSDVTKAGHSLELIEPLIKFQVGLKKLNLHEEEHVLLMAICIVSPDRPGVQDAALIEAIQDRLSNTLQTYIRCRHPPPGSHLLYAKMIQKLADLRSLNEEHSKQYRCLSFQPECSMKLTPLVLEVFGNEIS
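After 23 nl compound addition and a short centrifugation, plates sat for 2 hours at ambient temperature; polarization of fluorescence then indicated loss of VDR binding to peptide SRC2-3.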
EPAC1 ag: qHTS for Agonist of cAMP-regulated guanine nucleotide exchange factor 3 (EPAC1): primary screen. 360,000 compounds, 0.073% hits. EPAC1 agonist qHTS, biochemical assay; response scale: 100% = response to 6.5 mM cAMP. AID 720707, 2013. Potency, µM (top dose mostly 154 µM), for inactives: top-dose activation, hits mostly activators. Rap guanine nucleotide exchange factor 3 (Homo sapiens), O95398; note: nearly all actives have a fitted effect of over 60% in size
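Nucleotide exchange assay: 100 nM EPAC1 with 250 nM Rap1B loaded with BODIPY-GDP and 50 uM GDP, room temperature. Fluorescence (480/540 nm) read every 5 min for 30 min; signal change normalized to 6.5 mM cAMP as full agonist.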
EPAC1 antagonist: qHTS for Antagonist of cAMP-regulated guanine nucleotide exchange factor 3 (EPAC1): primary screen; Potency, µM (titrated, usually from 115 µM), without a hit: at the top dose activity change, negative = inhibition, hits mostly inhibitors; 360,000 compounds, 0.14% hits; Rap guanine nucleotide exchange factor 3 (Homo sapiens), O95398; AID 720709, 2013; EPAC1 GEF assay, Rap1b-BODIPY-GDP exchange fluorescence;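 note: plate controls were vehicle for no effect and positive control for full effect; nearly all actives have a fitted effect of over 50% in size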
EPAC2 antag: qHTS for Antagonist of cAMP-regulated guanine nucleotide exchange factor 2 (EPAC2): primary screen; Potency, µM (doses to about 114 µM), for inactives: at the highest dose activity, negative = inhibition, usual class: inhibitors; EPAC2 GEF exchange of Rap1B-BODIPY-GDP, fluorescence; 360,000 compounds, 0.18% hits; Rap guanine nucleotide exchange factor 4 (Homo sapiens), Q8WZA2; note: % is set by controls: 0 for no effect and ±100 for the full control effect; nearly all actives have a fitted effect of over 45% in size
USP1 inh: Inhibitors of USP1/UAF1: Primary Screen | recombinant USP1/UAF1, Ub-Rhodamine cleavage fluorescence | Potency, µM (top dose mostly 57.1 µM), inactives show top-dose activity change, negative = inhibition, actives largely listed as inhibitors | Ubiquitin carboxyl-terminal hydrolase 1 (Homo sapiens), O94782 | 390,000 compounds, 0.23% hits; note: % is set by controls: 0 for no effect and ±100 for the full control effect; nearly all actives have a fitted effect of over 60% in size
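USP1/UAF1 complex at 1 nM was preincubated with compound for 15 min at room temperature, then Ub-Rho substrate (150nM final) was added. Fluorescence (480/540 nm) was read kinetically, 6 reads every 60 seconds.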
The depositor's hits bear a star; i = inactive; ? = inconclusive; . = not tested or not shown; [ ] = dose if it differs, or a comment. Calls come from the whole dose curve; as a rule, active = well fitted curve in the direction sought with a large enough effect; inconclusive = small, poorly fitted or top-dose-only effect, or another doubt; inactive = no such curve, though single readings can be large; an effect the other way counts as inactive or inconclusive. Potency is the fitted concentration of half-maximal effect.

SMILES	EPAC2 agonist	VDR inh	EPAC1 ag	EPAC1 antagonist	EPAC2 antag	USP1 inh
CC(=O)OCON[N+]([O-])=NC1CCCCC1	.	-8%	.	.	.	.
COc1ccc(CCNC(=O)C(=O)NCC(c2ccco2)S(=O)(=O)c2ccc(F)cc2)cc1 (stereo unspecified)	.	-2%	.	.	.	2%
O=C(Nc1cc(S(=O)(=O)N2CCCCC2)ccc1O)c1ccccc1NS(=O)(=O)c1ccc(F)cc1	2%	2%	4%	?	?	-3%
O=C(Nc1ccc(F)cc1)c1cccc(N2CCCS2(=O)=O)c1	.	0%	.	.	.	?
O=[N+]([O-])c1ccc(C(=S)N2CCN(c3ccc(F)cc3)CC2)cc1	-10%	79µM*	-3%	-19%	-1%	-26%
CC1CCN(c2ccc3c(c2)S(=O)(=O)c2cccc(C(=O)NCc4cccc(F)c4)c2C3=O)CC1	-4%	-3%	100µM*	62%	i	?
C=CCCCCCCCCCCCc1ccco1	.	25µM*	.	.	.	.
CC(=O)Oc1ccc2cc(-c3nc4c(s3)CCc3ccccc3-4)c(=O)oc2c1	.	8%	.	.	.	.
CCOC(=O)c1cc(-c2ccc(/C=N\n3cnnc3)o2)ccc1Cl	4%[15.6 µM]	22%	1%	2%	1%	-15%
COc1ccc(/C=N/NC(=O)c2ccccc2O)cc1Cn1cc([N+](=O)[O-])cn1	4%	5%	-15%	20%	20%	-18%
CC(=O)c1ccc(-c2c(C3C4C=CCCC4(C)C(=O)N3Cc3ccccc3)ccc3ccccc23)cc1 (stereo unspecified)	.	-15%	.	.	.	.
COc1ccccc1C1C(C(=O)Nc2ccccc2)=C(C)Nc2nc(-c3ccccc3)nn21 (stereo unspecified)	.	-15%	.	.	.	-21%
Cc1ccc(Sc2ccc(/C=C3/C(=O)NN(c4ccccc4)C3=O)o2)cc1	-12%	?	-8%	1%	-1%	-16%
Cn1nnc2c(N3CCN(Cc4ccccc4)CC3)ncnc21	.	-5%	.	.	.	.
N#CC1=C2SCN(Cc3ccco3)CN2C(=O)CC1c1ccccc1F (stereo unspecified)	7%	32µM*	1%	11%	9%	-6%
Cc1cccc(N2C(S)=C(C#N)C(=O)NC2c2ccco2)c1 (stereo unspecified)	7%	28µM*	2%	-5%	-3%	-17%
COc1ccc(O)c(/C=N/NC(=S)Nc2cccc(S(=O)(=O)N(C)C)c2)c1	11%	-5%	16%	?	-5%	-17%
O/C(=C\c1nc2ccccc2nc1/C=C(\O)c1ccccc1)c1ccccc1	1%	79µM*	3%	-12%	5%	-2%
COC(=O)C(NS(=O)(=O)CCl)C(C)C (stereo unspecified)	.	0%	.	.	.	.
CCCCCC/C(C)=C1/SC(=S)NC1=O	4%	?	-3%	-29%	-22%	-14%
CCOC(=O)N1CCN(c2nc(C(F)(F)F)nc3c(C)cc(C)cc23)CC1	9%	-6%	-1%	-12%	-20%	-16%
COC(=O)c1c(-c2cccs2)csc1NC(=O)COc1c(C)ccc(C)c1C	.	22µM*	.	.	.	-12%
CCc1oc2ccccc2c1C(=O)c1cc(I)c(O)c(I)c1	.	32µM*	.	.	.	.
COc1ccc(C2c3cccn3CCN2S(=O)(=O)c2ccc([N+](=O)[O-])cc2)cc1 (stereo unspecified)	.	13%	.	.	.	-25%
O=C(COc1ccccc1C(=O)N/N=C\c1ccc(O)c(O)c1)N/N=C/c1ccc(O)c(O)c1	-5%	8%	-9%	10µM*	10%	-12%
SMILES	EPAC2 agonist	VDR inh	EPAC1 ag	EPAC1 antagonist	EPAC2 antag	USP1 inh
Cc1ccc2nc(/C(C#N)=C/c3ccc(-c4ccccc4C(=O)O)o3)[nH]c2c1	17%	14%	24%	2%	5%	32µM*
NC(=S)NNC(=S)Nc1ccccc1	4%	?	-9%	?	-1%	-7%
COc1cccc2cc(C(C)=O)oc12	8%	-14%	1%	?	2%	-29%
CCC(=O)Nc1c(C#N)c2nc3ccccc3nc2n1C1CCCCC1	0%	6%	3%	-4%	-20%	-9%
CCCCn1c(NC(=O)c2ccccc2Cl)c(C#N)c2nc3ccccc3nc21	-2%	45µM*	-1%	?	?	14µM*
CCCc1nc2c(=O)n(C)c(=O)nc-2n(C)n1	24%	-12%	2%	?	?	0.1µM*
C/C1=C\[C@@H](O)C(C(C)C)C(OC(=O)c2ccc(O)cc2)C/C(C)=C/CC1 (stereo partly specified)	.	3%	.	.	.	.
Nc1cc2nsnc2cc1Br	28%	?	4%	?	?	4.5µM*
NC(=O)C1CCN(C2=C(Cl)C(=O)c3ccccc3C2=O)CC1	3%	?	6%	-21%	-15%	32µM*
O=C(N/N=C/c1ccc(-c2ccc(Cl)c(C(=O)O)c2)o1)c1cc2c(ccc3ccccc32)o1	28%	-8%	11%	40µM*	17%	-22%
O=C(/C=C/c1cn(-c2ccccc2)nc1-c1cccnc1)c1ccco1	9%	50µM*	6%	-10%	0%	-22%
CCOC(=O)c1cc(-c2ccc(/C=C3/C(=O)N(c4ccc(C(=O)O)cc4)N=C3C)o2)ccc1Cl	2%	?	7%	35µM*	3%	-25%
CC(/C=C1\SC(=S)N(CCC(=O)Nc2cccc(C(=O)O)c2)C1=O)=C\c1ccccc1	6%	?	28%	79µM*	?	-21%
CCCCC[C@H](O)/C=C/[C@@H]1[C@@H](C/C=C\CCCC(=O)OC)[C@@H](O)C[C@H]1O	-4%	-14%	-7%	?	5%	-8%
CC(C)=CCC/C(C)=C/CC/C(C)=C/CC/C(C)=C/CC1=C(C)C(=O)c2ccccc2C1=O	-3%	?	-18%	?	-20%	-24%
COc1cc(S(=O)(=O)Nc2ccccc2C)ccc1Cl	6%	-9%	-1%	10%	28µM*	-20%
COc1ccc2c(c1)O[C@@H](c1cccc(C(F)(F)F)c1)[C@H](OC(=O)N[C@H](C)C1CCCCC1)C2=O	.	12%	.	.	.	.
